Here are results for 15 molecules from PubChem BioAssay (NCI).

Among the test systems are EKVX NSCLC; SN12C renal; UO-31 renal; TK-10 renal; ACHN renal; CAKI-1 renal; A498 renal; CCRF-CEM leukemia; MOLT-4 leukemia.
Common to all, as to test: NCI-60 one-dose screen, 48 h (100 = growth as untreated, 0 = no growth, -100 = all killed)
Conditions in all cases: 10 µM unless noted

Molecules are shown by their SMILES. The panel holds about 83,000 compounds, 20% with a hit somewhere; the sample as a whole holds those more often.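 Note: values are percent growth. 100 is the growth of untreated cells, values between 100 and 0 indicate rising inhibition; between -100 and 0 indicates cell death.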 A number with no mark means an inactive call. Activity calls are given as the source filed them. The calls were made as follows: active = growth percent below 10; inactive = the rest.

For `Cn1nc(-c2ccccc2)c2c(-c3ccccc3)onc2c1=O`, the growth was 54.2% with EKVX NSCLC; 45.4% in the assay on SN12C renal; 39.6% with UO-31 renal; 53% in the assay on TK-10 renal; 58.4% in the assay on ACHN renal; 36.5% in the assay on CAKI-1 renal. For the same molecule, the growth in the assay on A498 renal is 24.6%; in the assay on CCRF-CEM leukemia, 20.9%; in the assay on MOLT-4 leukemia, 42.8%.

`Cc1[c-]onc1C.Cc1[c-]onc1C.[Ag].[Ag].[NH-]S(=O)(=O)c1ccc(N=Nc2cc(N=Nc3ccc(S([NH-])(=O)=O)cc3)c3c(NC(=O)C(Cl)Cl)cccc3c2OC(=O)C(Cl)Cl)cc1`: the growth with SN12C renal is 94.1%; with UO-31 renal, 71.4%; with TK-10 renal, 133%; with ACHN renal, 58%; with CAKI-1 renal it was 68.5%; with A498 renal it was 98.6%. Further, the growth with CCRF-CEM leukemia is 11%; in the assay on MOLT-4 leukemia, 81.8%.

Consider `Cc1nnc2nc(N)[nH]n2c1=O`, for which the growth with SN12C renal was 118%; with UO-31 renal it was 84.7%; with TK-10 renal, 89.8%; in the assay on ACHN renal, 109%; with CAKI-1 renal it was 111%; in the assay with A498 renal it was 118%. Also, the growth was 109% with CCRF-CEM leukemia and 74.7% in the assay on MOLT-4 leukemia.

For `COc1cnc2c(c1)C(=O)c1c-2n(CCCNCCN2CCOCC2)c(=O)c2cc([N+](=O)[O-])ccc12`, the growth was 15.8% in the assay on EKVX NSCLC; 4.54% (active) in the assay on SN12C renal; -85.8% (active) in the assay on UO-31 renal; -0.695% (active) in the assay on TK-10 renal; -69.6% (active) with ACHN renal; -29.5% (active) in the assay with CAKI-1 renal. Further, the growth is -86.7% (active) in the assay with A498 renal, 2.23% (active) with CCRF-CEM leukemia and -1.41% (active) in the assay on MOLT-4 leukemia.

In the case of `COC(=O)c1cc(=O)nc(N/N=C/c2ccc(C)cc2)s1`, the growth with SN12C renal was 110%; in the assay on UO-31 renal, 86.4%; with TK-10 renal, 104%; in the assay with ACHN renal, 107%; in the assay on CAKI-1 renal, 102%; in the assay on A498 renal it was 104%. Also, the growth is 93% with CCRF-CEM leukemia and 92.6% with MOLT-4 leukemia.

In the case of `O=C(NC(Cc1cn(Cc2ccccc2)cn1)C(=O)O)OCC1c2ccccc2-c2ccccc21` (stereo not given), the growth with UO-31 renal is 85.1%; with TK-10 renal, 105%; in the assay with ACHN renal, 104%; with CAKI-1 renal, 103%; in the assay on A498 renal, 102%; with CCRF-CEM leukemia it was 111%. Further, the growth in the assay on MOLT-4 leukemia is 83.6%.

With `O=[N+]([O-])c1ccc(N/N=C(\C(=N/Nc2ccc([N+](=O)[O-])cc2[N+](=O)[O-])c2ccccc2)c2ccccc2)c([N+](=O)[O-])c1`, the growth was 108% in the assay on EKVX NSCLC; 97.5% in the assay with SN12C renal; 86.4% in the assay on UO-31 renal; -1.75% (active) in the assay on TK-10 renal; 95.7% with ACHN renal; 81.1% in the assay on CAKI-1 renal. For the same molecule, the growth in the assay with A498 renal was 103%; in the assay with CCRF-CEM leukemia it was 58.4%; with MOLT-4 leukemia, 92.2%.

Consider `COc1cc2[nH]c(C(=O)c3cc(OC)c(OC)c(OC)c3)c(N)c2cc1C#CCO`, for which the growth was 45.1% in the assay with SN12C renal; 31.5% in the assay with UO-31 renal; 66.2% in the assay on TK-10 renal; 23% in the assay on ACHN renal; -16.8% (active) in the assay with A498 renal; 11.5% in the assay with CCRF-CEM leukemia. In addition, the growth in the assay on MOLT-4 leukemia is 29.6%.

With `Nc1c(C(=O)Nc2cccc(Cl)c2)sc2ncc(Cl)cc12`, the growth in the assay with SN12C renal was 79.3%; in the assay on UO-31 renal, 80.5%; in the assay on TK-10 renal it was 118%; in the assay on ACHN renal, 23.9%; in the assay with CAKI-1 renal, 82.6%; in the assay with A498 renal, 103%. For the same molecule, the growth in the assay on MOLT-4 leukemia is 75.8%.

For the molecule `N=C(N)N=Nc1ccc(O)cc1`, the growth is 96% [100 µM] with EKVX NSCLC; 81.9% [100 µM] with UO-31 renal; 124% [100 µM] in the assay on TK-10 renal; 20.8% [100 µM] in the assay with ACHN renal; 53.4% [100 µM] in the assay on CAKI-1 renal; 126% [100 µM] in the assay with A498 renal. For the same molecule, the growth in the assay with CCRF-CEM leukemia was 91.2% [100 µM]; with MOLT-4 leukemia it was 88.4% [100 µM].

Take `C/C(=N\Nc1cc(C)c2ccccc2n1)c1ccccn1`: the growth with SN12C renal is 18.2%; in the assay on UO-31 renal, -86% (active); in the assay with TK-10 renal, -12.9% (active); with ACHN renal it was -47.1% (active); in the assay on CAKI-1 renal, -15.1% (active); in the assay on A498 renal, 19.2%. Moreover, the growth with CCRF-CEM leukemia is -20.2% (active); with MOLT-4 leukemia it was -18.7% (active).

Take `C/C(=N\Nc1cc(C)c2cc(C)ccc2n1)c1ccccn1`: the growth in the assay on SN12C renal is 14.8%; with UO-31 renal it was -91% (active); in the assay on TK-10 renal it was -22.2% (active); in the assay on ACHN renal, -100% (active); with CAKI-1 renal it was -16.3% (active); with A498 renal it was 20.9%. The growth is -22% (active) in the assay with CCRF-CEM leukemia and -17.2% (active) in the assay on MOLT-4 leukemia.

Consider `CC(C)(C)c1ccc(OP(=S)(N/N=C/c2ccccc2O)Oc2ccc(C(C)(C)C)cc2)cc1`, for which the growth was 72.6% with SN12C renal; 61% in the assay on UO-31 renal; 74.4% in the assay with TK-10 renal; 87.7% in the assay with ACHN renal; 62.7% with CAKI-1 renal; 89.9% in the assay on A498 renal. For the same molecule, the growth with CCRF-CEM leukemia is 68.6%; in the assay on MOLT-4 leukemia, 43.7%.

As for `Cc1ccc(-c2ccc(Nc3ccccc3)nn2)cc1S(N)(=O)=O`, the growth was 90.1% in the assay on SN12C renal; 107% with UO-31 renal; 142% in the assay on TK-10 renal; 91.6% with ACHN renal; 80.9% with CAKI-1 renal; 89.2% in the assay with A498 renal. For the same molecule, the growth in the assay on MOLT-4 leukemia is 62.2%.

With `CC1(C)C(=O)/C(=C\c2ccccn2)C[C@]2(C)[C@H]3CC[C@@H]4[C@@H](C(=O)/C=C/c5ccccn5)CC[C@@]4(C)[C@]3(C)CC[C@@H]12`, the growth with EKVX NSCLC was -16.4% (active); in the assay on SN12C renal, -4.12% (active); with UO-31 renal it was -99.6% (active); with TK-10 renal, -21.7% (active); with ACHN renal, -89% (active); in the assay on CAKI-1 renal, -20.3% (active). Besides, the growth is -80.6% (active) in the assay with A498 renal, 6.8% (active) in the assay with CCRF-CEM leukemia and 7.28% (active) with MOLT-4 leukemia.
